High-throughput results as filed in PubChem.
KB-V1 cytotox = qHTS assay for MDR1-selective chemotherapeutics: Primary screen using the drug-selected MDR subline cells KB-V1; Potency, µM (titrated, usually from 46.1 µM), actives largely listed as cytotoxic; 3.4% of 400,000 active; KB-V1 MDR cells viability, CellTiter-Glo, 72 h; also: % is scaled to controls: 0 for no effect and ±100 for the full control effect; nearly all actives have a fitted effect of over 60% in size
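Cytotoxicity via CellTiter-Glo luminescence after 72 h compound exposure at 37 degrees C. Cells: drug-selected KB-V1 line, DMEM phenol-red free plus 10% FBS. Compounds tested at multiple concentrations; normalized data fitted to concentration-effect curves.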
HT1080 IDH1KD tx = qHTS for induction of synthetic lethality in tumor cells producing 2HG: qHTS for the HT-1080-IDH1KD cell line; Potency, µM (series often up to 46.1 µM), inactives show at the top dose activity, negative = toxicity, most hits filed as cytotoxic; AID 686971, 2013; HT-1080 IDH1 knockdown viability, ATP luminescence, 48 h; 2% of 360,000 active;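 also: 0% = DMSO wells and -100% = cell-free medium wells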
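In this qHTS, HT-1080 cells depleted of IDH1 are exposed for 48 h at 37 °C to compound titrations. Toxicity is scored from CellTiter-Glo luminescence, with DMSO as full viability and medium alone as none.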
HT1080NT lethal = qHTS for induction of synthetic lethality in tumor cells producing 2HG: qHTS for the HT-1080-NT fibrosarcoma cell line; HT-1080-NT fibrosarcoma viability, CellTiter-Glo ATP luminescence, 48 h; Potency, µM (titrated, usually from 46.1 µM), for inactives: at the top dose activity, negative = less viability, usual class: cytotoxic; 1.6% of 360,000 active; AID 686970, 2013;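 also: NT is the 2HG producing partner of a matched IDH1 knockdown line; 0% = DMSO-treated cells and -100% = media-only wells without cells; nearly all actives have a fitted effect of over 55% in size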
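A 48-hour cytotoxicity screen used HT-1080-NT cells plated 2 hours before compound delivery. ATP-based CellTiter-Glo luminescence measured viability, normalized to DMSO and no-cell controls.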
MCF10A rerep = A quantitative high throughput screen for small molecules that induce DNA re-replication in MCF 10a normal breast cells. MCF 10A DNA re-replication, Hoechst nuclear intensity, 48 h. 2.9% of 350,000 active. Potency, µM (titrated, usually from 46.1 µM), for inactives: at the highest dose activity, positive = re-replication, most hits filed as activators; also: % of control where 0% means no effect; nearly all actives have a fitted effect of over 50% in size
SW480 rereplic = A quantitative high throughput screen for small molecules that induce DNA re-replication in SW480 colon adenocarcinoma cells; 1.8% of 340,000 active; Potency, µM (doses to about 46.1 µM), for the others: at the top dose re-replication activation, actives largely listed as activators; AID 624297, 2012; SW480 DNA re-replication, Hoechst DNA content imaging, 48 h; also: % of control where 0% means no effect; nearly all actives have a fitted effect of over 55% in size
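250 cells/well; 23 nL cpd via pin tool; 48 hr, 37 C, 5% CO2; Hoechst 40 min; imager read of total nuclear intensity, ex 405/em 500-530 nm.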
KB-3-1 cytotox = qHTS assay for MDR1-selective chemotherapeutics: Primary screen using the parental adenocarcinoma cell KB-3-1. KB-3-1 viability, CellTiter-Glo ATP luminescence, 72 h. Potency, µM (highest dose often 46.1 µM), hits mostly cytotoxic. 1.4% of 400,000 active; also: % is scaled to controls: 0 for no effect and ±100 for the full control effect; nearly all actives have a fitted effect of over 60% in size
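Cells are dispensed, compounds pinned in, plates held at 37 °C for 72 h, then CellTiter-Glo is added and luminescence read after 10 minutes. Cell line: parental KB-3-1 in phenol-red-free DMEM, 10% FBS.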
Starred values were filed as active, the others as inactive; i = inactive; ? = inconclusive; nt = not tested or not shown; [ ] = dose if it differs, or a comment. Sampled rows, rich in hits. Any-hit rate of the full collection: about 8%. Calls follow the shape of the dose curve; as a rule, active = well fitted curve in the direction sought with a large enough effect; inconclusive = small, poorly fitted or top-dose-only effect, or another doubt; inactive = no such curve, though single readings can be large; an effect the other way counts as inactive or inconclusive. Potency is read from the fitted curve at half-maximal effect.

SMILES | KB-V1 cytotox | HT1080 IDH1KD tx | HT1080NT lethal | MCF10A rerep | SW480 rereplic | KB-3-1 cytotox
COc1ccc2cc(-c3cc(C(=O)O)c4ccccc4n3)ccc2c1 | i | ? | ? | 24.9% | -4.3% | 14.6µM*
COc1ccc(OC)c(CCNC(=O)c2cc3c(=O)n(C)c4ccccc4c3n2C)c1 | i | nt | nt | nt | nt | i
COc1ccccc1C(=O)NC(CCSC)C(=O)NCC(c1ccco1)N(C)C (stereo not given) | 18.4µM* | -1.3% | -0.7% | -0.4% | 4.0% | i
CCn1cc(C(=O)O)c(=O)c2cc(F)c(N/N=C/c3ccccc3)cc21 | 7.31µM* | -17.8% | -4.2% | ? | -14.6% | ?
COc1ccc(-n2nc(C(=O)N3CCN(c4cccc(C)c4)C(C)C3)c3c4ccccc4n(C)c3c2=O)cc1Cl (stereo not given) | i | nt | nt | nt | nt | i
COc1ccc(C(=O)Nc2ccc3c(c2)CCCN3C(=O)c2cccs2)c(OC)c1 | ? | -15.7% | -12.7% | 12.9% | -11.8% | ?
COc1ccc(/C=C2\SC(=S)N(CCC(=O)N3CCOCC3)C2=O)cc1 | i | 15.2% | 3.5% | 10.3% | -2.5% | i
O=c1c2sc(-c3ccccc3)cc2nc2n1CCCCC2 | 11.6µM* | -3.5% | -0.2% | ? | -1.4% | i
O=C(Cn1c(-c2cccs2)cc2cc(F)ccc21)NCCc1ccc(Cl)cc1 | i | nt | nt | nt | nt | i
Cc1cc(NCCC(C)C)n2nc(C)c(-c3ccccc3)c2n1 | 20.6µM* | ? | ? | 14.6µM* | 7.9% | i
CN1CCN(c2nnc(-c3ccccc3)c(-c3ccccc3)n2)CC1 | ? | -26.3% | -13.0% | -2.5% | -1.5% | i
CCCn1ncc(CN2CCC(C(=O)Nc3cccc(-c4cccc(F)c4)c3)CC2)c1C | i | ? | 20.6µM* | ? | ? | ?
CCCOc1ccc(C(=O)NNC(=S)NC(=O)c2cccs2)cc1 | ? | 20.6µM* | ? | -4.9% | ? | ?
Cn1c2ccccc2c(=O)c2ccc(C#Cc3ccccn3)cc21 | i | 11.6% | -1.3% | ? | 5.7% | i
Cc1ccc(NC(=O)c2ccc(OCC3CCCO3)cc2)cc1 (stereo not given) | 20.6µM* | 7.3% | 2.0% | ? | 3.5% | i
Cc1ccccc1C(=O)N1CCC(c2nc3ccccc3s2)CC1 | ? | nt | nt | nt | nt | i
CC(=O)c1cccc(-c2ccnc3c2CC(C(=O)NCc2ccccc2)O3)c1 (stereo not given) | i | ? | ? | nt | nt | ?
CCOC(=O)C(=CNc1nc(-c2ccccc2)c(C(=O)Nc2ccc(-c3ccccc3)cc2)s1)C(=O)OCC | i | 24.2% | 14.1% | 9.2µM* | 3.66µM* | i
Nc1c2c(nc3ccccc13)CCC2 | i | -1.5% | -2.1% | ? | 2.8% | i
CCOC(=O)c1ccc(N2C(=O)C(CC(=O)NC)N(CCc3ccc(OC)c(OC)c3)C2=S)cc1 (stereo not given) | i | -23.3% | -17.9% | 20.6µM* | 6.7%[1.84 µM] | i
NNC(=O)c1sc2nc(N3CCOCC3)c3c(c2c1N)CCCC3 | i | -28.3% | -4.3% | 20.6µM* | 16.4µM* | i
Cc1ccc(CSc2ncnc3ccccc23)cc1 | i | -1.4% | -5.8% | 23.3% | 16.7% | i
Cc1ccc(-c2nc3n(n2)Cc2ccccc2-3)cc1 | ? | ? | ? | ? | -6.8% | i
Cc1oc(-c2cccc(Cl)c2)nc1CN(C)C1CCOC1 (stereo not given) | i | 14.7% | 0.0% | -0.4% | 3.3% | i
Cn1cc(S(=O)(=O)N2CCCCCC2)cc1C(=O)Nc1ccc(Cl)c(C(F)(F)F)c1 | i | nt | nt | nt | nt | i
SMILES | KB-V1 cytotox | HT1080 IDH1KD tx | HT1080NT lethal | MCF10A rerep | SW480 rereplic | KB-3-1 cytotox
CCOC(=O)c1c(Oc2ccc(OC)cc2)nnc(-c2ccccc2)c1-c1ccccc1 | i | nt | nt | nt | nt | i
Cc1ccc(C)c(NC(=O)CSc2nc3nc(-c4cccs4)cc(C(F)(F)F)c3c(=O)[nH]2)c1 | i | ? | ? | 20.6µM* | -3.4% | i
Cc1ccc2c(c1)CCCN2C(=O)c1cccs1 | 16.4µM* | ? | -20.8% | ? | ? | i
Cc1ccc(O)c(Nc2nc3ccccc3c3nncn23)c1 | i | nt | nt | nt | nt | i
COc1ccccc1N(C(=O)CCl)c1cn(C(C)=O)c2ccccc12 | 14.6µM* | 7.31µM* | 1.46µM* | ? | ? | ?
COc1ccc(NC(=O)c2cccc(-c3ccc(O)cc3)c2)cn1 | i | 2.06µM* | ? | ? | ? | ?
CCOC(=O)N1CCC(NC(=O)CS(=O)Cc2nc(-c3ccc(Cl)cc3)oc2C)CC1 (stereo not given) | i | ? | 18.4µM* | 14.7% | 13.6% | i
Cn1c(=O)c2c(-c3ccccc3)n(-c3cccc(C#N)c3)cc2n(C)c1=O | i | nt | nt | nt | nt | i
CCOc1ccccc1NC(=O)Cn1c(=O)n(Cc2cccs2)c(=O)c2cccnc21 | i | nt | nt | nt | nt | i
O=Nc1c(-c2ccccc2)cc2ccccn12 | i | 10.4% | -3.7% | ? | -9.8% | i
CCCCNC(=O)C1CCC(Cn2c(=O)c3sccc3n(Cc3ccccc3)c2=O)CC1 (stereo not given) | i | nt | nt | nt | nt | i
O=C(NC1CCCCC1)C1Cc2ccccc2CN1S(=O)(=O)c1ccc(F)cc1 (stereo not given) | ? | -9.9% | 2.2% | ? | ? | i
Clc1cccc(N2CCN(c3nc4ccccc4n4cnnc34)CC2)c1 | i | nt | nt | nt | nt | i
CCOCCc1nn2c(=O)cc(COC(=O)CNC(=O)c3ccc(F)cc3)nc2s1 | ? | nt | nt | nt | nt | i
O=c1c2c(nc3c(-c4ccc(Cl)cc4)c[nH]n13)CCC2 | 4.61µM* | ? | -21.4% | 30.0% | ? | ?
Cc1nn(CCC(=O)NC(C)C)c(=O)c2nn(-c3ccccc3)c(C)c12 | ? | nt | nt | nt | nt | i
COC(=O)C1=C(C)NC(C)=C(C(=O)OCCN(C)Cc2ccccc2)C1c1cccc([N+](=O)[O-])c1 (stereo not given) | 18.4µM* | ? | -27.6% | ? | ? | i
